Experiments:
Assay type in all cases: functional
[1] = target: Solute carrier family 2, facilitated glucose transporter member 1 (Homo sapiens) (UniProt P11166); test: ST_JUDE_LEISH: Cytotoxicity at 2uM final concentration against transgenic Leishmania Mexicana promastigotes LmGLUT1 that are glucose transport deficient and complemented with the human glucose transporter GLUT1. Activity is measured by DNA content using SYBR green in vitro
[2] = target: Hexose transporter 1 (Plasmodium falciparum) (UniProt O97467); test: ST_JUDE_LEISH: Cytotoxicity at 2uM final concentration against transgenic Leishmania Mexicana promastigotes LmPfHT that are glucose transport deficient and complemented with the Plasmodium falciparum hexose transporter. Activity is measured by DNA content using SYBR green in vitro
[3] = target: Glucose transporter (Leishmania mexicana) (UniProt O61059); test: ST_JUDE_LEISH: Cytotoxicity at 2uM final concentration against transgenic Leishmania Mexicana promastigotes LmGT2 that are glucose transport deficient and complemented with the L. Mexicana glucose transporter 2. Activity is measured by DNA content using SYBR green in vitro

Chain of Solute carrier family 2, facilitated glucose transporter member 1 (Homo sapiens) (P11166 whole entry): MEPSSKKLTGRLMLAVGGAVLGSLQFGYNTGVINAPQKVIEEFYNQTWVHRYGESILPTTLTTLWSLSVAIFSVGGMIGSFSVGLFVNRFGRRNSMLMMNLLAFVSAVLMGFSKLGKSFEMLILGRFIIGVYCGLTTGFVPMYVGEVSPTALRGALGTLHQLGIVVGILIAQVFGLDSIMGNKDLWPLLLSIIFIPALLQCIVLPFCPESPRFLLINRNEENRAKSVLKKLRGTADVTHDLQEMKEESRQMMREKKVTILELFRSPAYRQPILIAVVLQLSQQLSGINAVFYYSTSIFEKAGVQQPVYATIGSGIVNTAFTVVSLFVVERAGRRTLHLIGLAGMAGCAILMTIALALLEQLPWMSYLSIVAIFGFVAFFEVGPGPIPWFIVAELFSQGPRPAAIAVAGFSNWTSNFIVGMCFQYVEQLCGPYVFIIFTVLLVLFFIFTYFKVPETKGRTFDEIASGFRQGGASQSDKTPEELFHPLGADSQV

In the case of `COc1ccc(Cl)cc1N1CCN(CCCNC(=O)c2ccc(-c3nc4cc(Cl)c(F)cc4[nH]3)s2)CC1`, the inhibition [1] is reported as 6.45%, the inhibition [2] is reported as 5.41% and the inhibition [3] is reported as 2.06%.
For `CN(C)c1ccc(CN2CCCCC(NC(=O)c3cc(-c4ccccc4F)cs3)C2)cc1` (centres undefined), the inhibition [1] was -0.57%, the inhibition [2] was -0.62% and the inhibition [3] was -7.76%.
`CCOC(=O)N1CCN(CCCCNc2c3ccc(Cl)cc3nc3ccc(OC)cc23)CC1` showed an inhibition [1] of 10.8%, an inhibition [2] of 9.69% and an inhibition [3] of 7.38%.
Compound `Cc1cccc(C(=O)NC(NC(=S)Nc2ccc([N+](=O)[O-])cc2)C(Cl)(Cl)Cl)c1` (centres undefined) has an inhibition [1] of 3.68%, an inhibition [2] of 3.52% and an inhibition [3] of -0.6%.
`COc1ccc2nc(C)cc(Nc3ccc(Cl)c(Cl)c3)c2c1` was tested, and the inhibition [1] was 7.6%, the inhibition [2] was 14.2% and the inhibition [3] was 17.3%.
In the case of `Cc1[nH]cnc1-c1cccc(NC(=O)c2cc3ccccc3s2)c1`, the inhibition [1] is reported as -1.01%, the inhibition [2] is reported as -1.53% and the inhibition [3] is reported as -0.35%.
In the case of `CN1CCN(CCCN(Cc2ccc(-c3cccc(CNCc4ccc5c(c4)OCO5)c3)cc2)C(=O)NCCc2ccccc2)CC1`, the inhibition [1] is reported as 5.4%, the inhibition [2] is reported as 2.67% and the inhibition [3] is reported as 3.58%.
With `Cn1c(Nc2cc(C(C)(C)C)on2)nc2cc(Nc3ccnc(Nc4ccc(CS(C)(=O)=O)cc4)n3)ccc21` the inhibition [1] was 1.46%, the inhibition [2] was 1.48% and the inhibition [3] was 2.34%.
Compound `O=C(Nc1ccccc1Br)c1cn(-c2ccccc2)nc1-c1cccc([N+](=O)[O-])c1` has an inhibition [1] of 10.6%, an inhibition [2] of 10.4% and an inhibition [3] of 8.93%.
In the case of `CCN(CC)CCN(CCN(CC)CC)c1ccc(-c2nc3cc(Cl)c(Cl)cc3[nH]2)cc1`, the inhibition [1] is reported as 15.8%, the inhibition [2] is reported as 16.3% and the inhibition [3] is reported as 7.03%.
With `CN(C)Cc1cccc(-c2ccc(Nc3nccc(NCC(O)c4ccccc4)n3)cc2)c1` (centres undefined) the inhibition [1] was 2.6%, the inhibition [2] was 3.43% and the inhibition [3] was 3.53%.
Compound `O=C(CCc1c[nH]cn1)Nc1cccc(-c2ccc(-c3nc4cc(F)ccc4[nH]3)cc2)c1` has an inhibition [1] of 16.3%, an inhibition [2] of 13.1% and an inhibition [3] of 16.6%.
For `COc1ccc2nccc([C@@H](O)CN3CCC(NCc4ccc5nc[nH]c(=O)c5c4)CC3)c2c1`, the inhibition [1] was 1.63%, the inhibition [2] was -1.56% and the inhibition [3] was -1.45%.
Work on `Cc1cc(F)ccc1[C@H]1CNCCN1C(=O)N(C)C(C)(C)c1cc(C(F)(F)F)cc(C(F)(F)F)c1` yielded an inhibition [1] of -0.57%, an inhibition [2] of -1.23% and an inhibition [3] of -1.4%.
`Cc1c(CNCCCNc2cc(=O)c3ccccc3[nH]2)sc(C(F)F)c1Br` gave an inhibition [1] of -0.36%, an inhibition [2] of -0.4% and an inhibition [3] of -1.09%.
In the case of `O=S(=O)(NCCN1CCCC1)c1ccc(-c2cccc(CNC3Cc4ccccc4C3)c2)cc1F`, the inhibition [1] is reported as 7.61%, the inhibition [2] is reported as 2.53% and the inhibition [3] is reported as 3.93%.
`CCC(C)C#Cc1c(C)nc(N)nc1N` (centres undefined) was tested, and the inhibition [1] was 0.18%, the inhibition [2] was 0.61% and the inhibition [3] was 0.17%.
`c1cc(CNCCc2ccncc2)cc(-c2cccc(-c3nc4ccccc4[nH]3)c2)c1` gave an inhibition [1] of 13.1%, an inhibition [2] of 12.2% and an inhibition [3] of 10%.
For `CN(C)Cc1cccc2nc(-c3csc(Cc4cc(Cl)ccc4OCc4ccccc4)n3)[nH]c12`, the inhibition [1] was 6.3%, the inhibition [2] was 3.36% and the inhibition [3] was 1.88%.
Work on `CN1CCC(Oc2cc(NC(=O)Nc3ccc(-c4ccncc4)c(C(F)(F)F)c3)ccc2Cl)CC1` yielded an inhibition [1] of 12.6%, an inhibition [2] of 10.6% and an inhibition [3] of 7.11%.
For `CCC(C)NS(=O)(=O)c1ccc2nc(Nc3ccc(C)cc3)n(C3CCCCC3C)c2c1` (centres undefined), the inhibition [1] was 4.96%, the inhibition [2] was 3.92% and the inhibition [3] was 2.03%.
`Cc1cccc2nc(-c3ccc(-c4cccc(CNCCCN5CCCC5=O)c4)s3)[nH]c12` gave an inhibition [1] of 3.74%, an inhibition [2] of 2.33% and an inhibition [3] of 2.91%.
`O=C(Nc1cccc(-c2ccc(-c3nc4cc(C(F)(F)F)ccc4[nH]3)cc2)c1)c1c[nH]cn1` gave an inhibition [1] of 5.73%, an inhibition [2] of 5.19% and an inhibition [3] of 0.52%.
Compound `CCCCCCCN(Cc1ccc(OC(C)(C)C(=O)OCC)cc1)C(=O)Nc1ccccc1OC(F)(F)F` has an inhibition [1] of 0%, an inhibition [2] of -1.12% and an inhibition [3] of 1.43%.
`C[C@@H](Oc1cc(-n2cnc3ccc(NC(=O)NC(C)(C)C)cc32)sc1C(N)=O)c1ccccc1Cl` gave an inhibition [1] of 4.54%, an inhibition [2] of 3.45% and an inhibition [3] of 2.98%.
With `Clc1ccccc1CCNCC1CCN(CC2CCCCC2)CC1` the inhibition [1] was 4.24%, the inhibition [2] was 5.3% and the inhibition [3] was 1.76%.
Compound `O=C(Cc1ccccc1)NC(c1ccc(Cl)cc1)c1ccc2cccnc2c1O` (centres undefined) has an inhibition [1] of 6.92%, an inhibition [2] of 4.47% and an inhibition [3] of 1.97%.
With `CCCN(CCC)C(C)CCC(C)Nc1c2ccc(Cl)cc2nc2ccc(OC)cc12` (centres undefined) the inhibition [1] was 1.91%, the inhibition [2] was 2.78% and the inhibition [3] was 2.82%.
For `CCCOc1cc2c(cc1OCCC)C(C=Cc1ccc(Cl)cc1Cl)=NC(C)C2` (centres undefined), the inhibition [1] was 94.6%, the inhibition [2] was 96.7% and the inhibition [3] was 94.4%.
Work on `CCOC(=O)c1c[nH]c2c(ccc3ccccc32)c1=O` yielded an inhibition [1] of -1.23%, an inhibition [2] of 6.87% and an inhibition [3] of 5.93%.
With `CC(C)Cn1c(Sc2ccc(C#N)c([N+](=O)[O-])c2)nnc1-c1ccccc1` the inhibition [1] was 6.46%, the inhibition [2] was 6.58% and the inhibition [3] was 3.76%.
Compound `O=C(Nc1ccc([N+](=O)[O-])cc1)c1nn(-c2ccccc2)cc1/N=C/c1cccc(O)c1` has an inhibition [1] of -0.62%, an inhibition [2] of -1.47% and an inhibition [3] of -1.45%.
For `CCN(CC(C)O)C(=O)c1ccc(-c2ccc(-c3nc4cccc(C)c4[nH]3)cc2)cc1` (centres undefined), the inhibition [1] was 6.07%, the inhibition [2] was -2.57% and the inhibition [3] was 0.55%.

From ChEMBL document CHEMBL3433997, “St. Jude Leishmania screening dataset” (2016)
